Assay [1] deals with Alpha-galactosidase A (Homo sapiens) (UniProt P06280). Nature of the assay: Counterscreen for Glucocerebrosidase Inhibitors: qHTS Assay for Human alpha-Galactosidase at pH 4.5 (AID 992). A digest of the protocol: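 Fluorogenic 4-MU alpha-D-galactoside (80 uM) hydrolysis, 2 nM enzyme, pH 4.5 citrate buffer + 0.005% Tween-20; 20 min RT; NaOH/glycine pH 10 stop; Ex365/Em440. Compounds titrated 0.7 nM–77 uM; Hill-equation AC50.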
(The purpose of a counterscreen is to sort out artefacts and off-target activity.)

Assay [2] can be described thus: Validation of Assay for Modulators of Lamin A Splicing (AID 1459; active = well fitted curve in the direction sought with a large enough effect in the signal ratio; the % refers to the signal ratio;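 also: cells exposed to compound for two days before reading; ratio rise marks activators and ratio drop marks inhibitors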). The gist of the method:
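S3 HeLa stably expressing lamin A-EGFP splicing minigene and DsRed2, 600 cells/well in Opti-MEM with 2% FBS, treated 48 h at 37C; laser-scanning cytometry gives GFP/RFP total intensity ratio; ancitabine positive control, 0.5% DMSO vehicle.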

A short description of assay [3]: Cell Viability - LYMP2-021 (AID 974).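 Also: compound exposure lasts 24 hours at 37 °C; nearly all actives have a fitted effect of over 55% in size.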 The gist of the method: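 Loss of cellular ATP, measured with a luciferase-based CellTiter-Glo readout, serves as the toxicity signal in human lymphoblastoid cells treated for 24 hours at 37 C. Potency is reported as AC50 from a standard Hill model.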
Assay [4] in a line: Cell Viability - LYMP2-023 (AID 975).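 Also: cellular ATP measured by luciferase luminescence as viability proxy; series mostly up to about 92 µM; nearly all actives have a fitted effect of over 55% in size.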 A digest of the protocol:
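Steps: seed 2500 human lymphoblastoid cells per well, incubate 5 hr at 37 C, add compound for 24 hr at 37 C, add CellTiter-Glo, hold 30 min at room temperature, read luminescence. AC50 derived by Hill modelling.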

Assay [5] in a line: Cell Viability - LYMP2-025 (AID 976). Also: series mostly up to about 92 µM. The gist of the method:
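Acute cytotoxicity is scored as a concentration-dependent fall in intracellular ATP, measured by luciferase luminescence, in human lymphoblastoid LYMP2-025 cells exposed to compound for 24 hours at 37 C. AC50 values come from standard Hill fits.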

A short description of assay [6]: Cell Viability - LYMP2-002 (AID 977).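 Also: series mostly up to about 92 µM; compound exposure lasted 24 h at 37 °C.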 A digest of the protocol:
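Human lymphoblastoid cells (2500/well) in complete medium were preincubated 5 hr at 37 C, then exposed to compounds for 24 hr at 37 C. Intracellular ATP was read by CellTiter-Glo luminescence; AC50 came from Hill-equation concentration-response fits.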

A short description of assay [7]: Cell Viability - LYMP2-006 (AID 978). Also: series mostly up to about 92 µM; nearly all actives have a fitted effect of over 60% in size. The gist of the method: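 Human lymphoblastoid cells (LYMP2-006), 2500/well in complete medium, were treated with compound for 24 hr at 37 C. Cellular ATP was read by CellTiter-Glo luminescence after 30 min, and AC50 values came from Hill-equation fits of concentration-response data.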
Assay [8] in a line: Cell Viability - LYMP2-007 (AID 979).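 Also: cells exposed to compound for 24 h before reading; nearly all actives have a fitted effect of over 60% in size.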 A digest of the protocol:
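Cells are seeded at 2500 per well and rested 5 hr. Compounds are then added over a concentration series for 24 hr at 37 C. CellTiter-Glo is added for 30 min at room temperature before luminescence reading.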

Assay [9] is described as follows: Cell Viability - LYMP2-008 (AID 980). Also: nearly all actives have a fitted effect of over 60% in size. A digest of the protocol: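 Cells seeded at 2500/well and rested 5 hr at 37 C; compounds added over a concentration range and incubated 24 hr at 37 C; CellTiter-Glo added, 30 min at room temperature; luminescence read and AC50 fitted with Hill model.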
A short description of assay [10]: Cell Viability - LYMP2-010 (AID 981). Also: nearly all actives have a fitted effect of over 55% in size. Also: potency is read from the fitted curve at half-maximal effect. A digest of the protocol:
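Steps: seed 2500 LYMP2-010 cells per well; incubate 5 hr at 37 C; add compound; incubate 24 hr at 37 C; add CellTiter-Glo, wait 30 min at room temperature; read luminescence. Concentration-response fitted to Hill equation for AC50.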

Assay [11] is described as follows: Cell Viability - LYMP2-012 (AID 982).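 Also: cellular ATP by luciferase luminescence where a drop means cytotoxicity; cells exposed to compound for one day before reading; nearly all actives have a fitted effect of over 55% in size.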
Assay [12] in a line: Cell Viability - LYMP2-014 (AID 983). Also: series mostly up to about 92 µM; nearly all actives have a fitted effect of over 50% in size. The gist of the method:
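Cells are plated at 2500/well and left 5 hr at 37 C. Compounds are added across a concentration range and incubated 24 hr at 37 C in complete medium. CellTiter-Glo is added, and luminescence is read after 30 min at room temperature.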

Assay [13] is described as follows: Cell Viability - LYMP2-016 (AID 984). Also: nearly all actives have a fitted effect of over 55% in size. The gist of the method: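 Human lymphoblastoid LYMP2-016 cells, 2500 per well, treated with compounds for 24 h at 37 C. Viability read as intracellular ATP by CellTiter-Glo luminescence after 30 min at room temperature; AC50 from Hill fits of concentration-response.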
Assay [14] can be described thus: Cell Viability - LYMP2-018 (AID 985).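 Also: compound exposure lasted 24 hr at 37 °C; nearly all actives have a fitted effect of over 50% in size.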 The gist of the method:
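Seed 2500 lymphoblastoid cells per well, incubate 5 hr at 37 C, add compound and incubate 24 hr at 37 C, add CellTiter-Glo, wait 30 min at room temperature, then read luminescence.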

The nature of assay [15]: Cell Viability - LYMP2-020 (AID 986). A digest of the protocol:
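Seed 2500 cells per well and incubate 5 hr at 37 C. Add compounds at a concentration series and incubate 24 hr at 37 C. Add CellTiter-Glo, wait 30 min at RT, read luminescence, and fit a Hill curve for AC50.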

Assay [16] is described as follows: Cell Viability - LYMP2-022 (AID 987). Also: nearly all actives have a fitted effect of over 55% in size. A digest of the protocol:
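Cells were seeded at 2500 per well, rested 5 hr at 37 C, and treated with titrated compounds for 24 hr at 37 C. Cellular ATP was then quantified by luciferase luminescence, and AC50 values were derived from Hill-modelled concentration-response curves.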

Assay [17] in a line: Cell Viability - LYMP2-024 (AID 988). Also: nearly all actives have a fitted effect of over 60% in size. A digest of the protocol:
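qHTS cytotoxicity, human lymphoblastoid line, complete medium; 24 h cpd treatment, 37 C; CellTiter-Glo ATP luminescence readout; tetraoctylammonium bromide positive control; AC50 via Hill fit.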

Assay [18] in a line: Cell Viability - LYMP2-026 (AID 989). Also: nearly all actives have a fitted effect of over 50% in size. A digest of the protocol: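 Cells are seeded at 2500 per well and held 5 hr at 37 C. Compounds are added in concentration series for 24 hr, then CellTiter-Glo reagent is applied and luminescence read.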
Assay [19] can be described thus: Cell Viability - LYMP1-002 - Assay at 24 hr (AID 993). A digest of the protocol:
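Acute toxicity is measured as concentration-dependent loss of cellular ATP in a human lymphoblastoid line (Coriell LYMP1-002) after 24 h treatment in complete medium. ATP is quantified by luciferase luminescence and AC50 derived by Hill modelling.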

Assay [20] in a line: Cell Viability - LYMP1-002 - Assay at 40 hr (AID 994). Also: nearly all actives have a fitted effect of over 60% in size. A digest of the protocol: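 Cells are plated at 2500 per well and rested 5 hr at 37 C. Compounds are added and incubated 40 hr at 37 C. CellTiter-Glo reagent is added for 30 min at room temperature before luminescence is read.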

Results filed as inconclusive are left out. Active and inactive are the calls of the source. Unless noted, calls follow the shape of the dose curve; as a rule, active = well fitted curve in the direction sought with a large enough effect; inconclusive = small, poorly fitted or top-dose-only effect, or another doubt; inactive = no such curve, though single readings can be large; an effect the other way counts as inactive or inconclusive.

Chain of Alpha-galactosidase A (Homo sapiens) (P06280 whole entry, looked up): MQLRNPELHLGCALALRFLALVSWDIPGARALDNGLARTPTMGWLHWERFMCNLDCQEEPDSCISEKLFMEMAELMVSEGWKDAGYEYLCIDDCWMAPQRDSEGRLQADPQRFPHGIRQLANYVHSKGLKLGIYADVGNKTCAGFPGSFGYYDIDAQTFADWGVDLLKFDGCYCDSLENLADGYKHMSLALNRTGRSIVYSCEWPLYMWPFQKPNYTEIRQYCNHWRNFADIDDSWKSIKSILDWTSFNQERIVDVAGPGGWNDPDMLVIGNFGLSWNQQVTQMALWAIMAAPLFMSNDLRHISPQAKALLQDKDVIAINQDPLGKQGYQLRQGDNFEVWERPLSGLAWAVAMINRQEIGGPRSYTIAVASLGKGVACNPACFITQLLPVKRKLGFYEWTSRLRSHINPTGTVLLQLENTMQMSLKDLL

As for `Cc1[nH]c(=O)c(C#N)cc1-c1ccncc1`, the compound was called inactive in assay [1].

As for `Clc1cccc(Cl)c1NC1=NCCN1`, in [1], the compound was called inactive.

In the case of `O=C1CCC(N2C(=O)c3ccccc3C2=O)C(=O)N1` (stereo not given), the compound was called inactive in [2].

As to `Cc1oncc1C(=O)Nc1ccc(C(F)(F)F)cc1`, the call in assay [1] and in assay [2] was inactive.

In the case of `NCCc1ccc(O)c(O)c1`, the compound was classed as inactive in assay [1] and in [2].

As for `NS(=O)(=O)c1cc2c(cc1Cl)NC=NS2(=O)=O`, the call in [3], in assay [4], in [5], in assay [6], in [7] and in assay [8] was inactive. Further, the outcome in [9], in assay [11], in [12], in assay [13], in assay [14] and in assay [15] was inactive. Besides, the compound was called inactive in [16], in [17], in assay [18], in assay [1], in assay [19] and in assay [20]. The outcome in [2] was inactive. Further, the Potency entry in assay [10] is “inactive”.

`CCN(CC)CCCC(C)Nc1ccnc2cc(Cl)ccc12` (stereo not given): the compound was called inactive in [2].

As for `CCOC(=O)N1CCC(=C2c3ccc(Cl)cc3CCc3cccnc32)CC1`, the outcome in [1] was inactive.

In the case of `Nc1ccc(S(=O)(=O)Nc2ccnn2-c2ccccc2)cc1`, the compound was called inactive in [1] and in [2].

Regarding `CC(C)(Sc1ccc(CCN(CCCCC2CCCCC2)C(=O)NC2CCCCC2)cc1)C(=O)O`, the compound was classed as inactive in [1].

Consider `NC(N)=NC(=O)c1nc(Cl)c(N)nc1N`, for which the outcome in assay [3], in [4], in assay [5], in assay [6], in [7] and in [8] was inactive. The compound was called inactive in assay [9], in [11], in assay [12], in assay [13], in [14] and in [16]. Also, the compound was classed as inactive in assay [17], in assay [18], in assay [1], in assay [19] and in assay [20].

Consider `NNCCc1ccccc1`, for which the compound was called inactive in [1].

In the case of `N[C@@H]1CONC1=O`, the result in assay [1] and in [2] was inactive.

Turning to `O=c1n(CCCN2CCN(c3cccc(Cl)c3)CC2)nc2ccccn12`, the compound was called inactive in assay [1].

Turning to `Cc1ccc(N(CC2=NCCN2)c2cccc(O)c2)cc1`, the compound was called inactive in assay [1] and in assay [2].

Turning to `CC(C)NCC(O)COc1ccc(COCCOC(C)C)cc1` (stereo not given), the compound was classed as inactive in [1].

As to `OC(CN1CCC(Cc2ccc(F)cc2)CC1)c1ccc(Cl)cc1` (stereo not given), in assay [1], the outcome was inactive.

Take `Cc1[nH]c(=O)c(C#N)cc1-c1ccc2nccn2c1`: the result in assay [1] was inactive.

As to `NC[C@H](O)c1ccc(O)c(O)c1`, the call in [1] and in [2] was inactive.

As to `Nc1nc2ccc(OC(F)(F)F)cc2s1`, the outcome in [1] was inactive.

For `Nc1nc2c(ncn2COCCO)c(=O)[nH]1`, the outcome in [1] was inactive.

Consider `CCC(C)N(C)C(=O)c1cc2ccccc2c(-c2ccccc2Cl)n1` (stereo not given), for which the compound was classed as inactive in assay [2].

With `CCOC(=O)C1=C[C@]2(CC)CCCN3CCc4c(n1c1ccccc41)[C@@H]32`, in assay [2], the compound was called inactive.

As to `Cn1cnc([N+](=O)[O-])c1Sc1ncnc2nc[nH]c12`, the call in assay [5], in assay [6], in [12], in [1] and in assay [19] was inactive. Moreover, the Potency in [10] is 39.8 µM (active).

On to `C[C@]12CCC(=O)C=C1CC[C@@H]1[C@@H]2[C@@H](O)C[C@@]2(C)[C@H]1CC[C@]2(O)C(=O)CO`, for which the outcome in assay [1] was inactive.

`Cc1cnc(NC(=O)C2=C(O)c3ccccc3S(=O)(=O)N2C)s1`: the outcome in assay [1] and in assay [2] was inactive.

With `C1COC(NC(C2CC2)C2CC2)=N1`, in [1], the compound was called inactive.

Regarding `CNC[C@H](O)c1cccc(O)c1`, in [1], the result was inactive.

Source of the values: PubChem BioAssay (NCATS).
